Test results: the supplement of paper PMC10849652
About 7,900 targets were measured; listed, in parts, are those with a hit and a random draw of the rest. About 0.6% of all pairs of compound and target were hits.

Key:
Test in all cases: log2 fold change, soluble protein after heating vs DMSO (PISA); higher = thermal stabilisation; K562 cells, 10 uM, 30 min; active = over 0.2 and 3.5 SD of the protein, either way, in both replicates (recomputed)
bafetinib = compound: Cc1ccc(NC(=O)c2ccc(CN3CC[C@H](N(C)C)C3)c(C(F)(F)F)c2)cc1Nc1nccc(-c2cncnc2)n1 [bafetinib]
Summary of the method: (§1)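 K562 cells at 2×10^6 cells/mL were given 10 μM compound for 30 min. Aliquots then went through 3 min of heating across 48°C-58°C, were pooled, and were extracted in PBS with 0.5% NP-40 at 4°C, and the supernatant after 21,000xg for 90 min was quantified by TMTpro 16plex LC-MS/MS with channel sums equalised. Thermal stability relative to control samples, from duplicates, is given as log2 fold change.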

[1] = compound: Cc1cccc(CC(=O)N2CCc3c2ccc(-c2cn(C)c4ncnc(N)c24)c3F)n1
Summary of the method: as §1

nilotinib = compound: Cc1cn(-c2cc(NC(=O)c3ccc(C)c(Nc4nccc(-c5cccnc5)n4)c3)cc(C(F)(F)F)c2)cn1 [nilotinib]
Summary of the method: as §1

[2] = compound: Cc1nc(Nc2n[nH]c3c2CN(C(=O)N[C@H](CN(C)C)c2ccccc2)C3(C)C)c2sccc2n1
Summary of the method: as §1

dasatinib = compound: Cc1nc(Nc2ncc(C(=O)Nc3c(C)cccc3Cl)s2)cc(N2CCN(CCO)CC2)n1 [dasatinib]
Summary of the method: as §1

[3] = compound: Cc1ncc(-c2ccnc(Nc3ccc(S(C)(=O)=O)cc3)n2)n1C(C)C
Summary of the method: as §1

[4] = compound: Cn1cc(-c2ccc3c(c2)CCN3C(=O)Cc2cccc(C(F)(F)F)c2)c2c(N)ncnc21
Summary of the method: as §1

[5] = compound: Cn1cc(-c2ccc3nnc(C(F)(F)c4ccc5ncccc5c4)n3n2)cn1
Summary of the method: as §1

tipifarnib = compound: Cn1cncc1[C@@](N)(c1ccc(Cl)cc1)c1ccc2c(c1)c(-c1cccc(Cl)c1)cc(=O)n2C [tipifarnib]
Summary of the method: as §1

mubritinib = compound: FC(F)(F)c1ccc(/C=C/c2nc(COc3ccc(CCCCn4ccnn4)cc3)co2)cc1 [mubritinib]
Summary of the method: as §1

Measured: log2 fold change

ARFIP1 (UniProt P53367)
Sequence of UniProt P53367 (P53367 whole entry, looked up): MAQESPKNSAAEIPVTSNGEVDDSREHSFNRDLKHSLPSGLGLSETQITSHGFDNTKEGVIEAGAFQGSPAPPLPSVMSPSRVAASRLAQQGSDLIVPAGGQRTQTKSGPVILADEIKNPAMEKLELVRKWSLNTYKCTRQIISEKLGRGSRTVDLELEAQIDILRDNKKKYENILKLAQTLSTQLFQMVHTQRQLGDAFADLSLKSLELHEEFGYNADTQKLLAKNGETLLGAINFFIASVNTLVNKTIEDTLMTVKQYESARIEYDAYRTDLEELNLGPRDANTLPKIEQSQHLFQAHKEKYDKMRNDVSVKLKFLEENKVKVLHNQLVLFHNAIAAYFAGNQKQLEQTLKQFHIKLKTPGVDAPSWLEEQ
active: [5] 0.461
inactive: bafetinib -0.198 | [1] 0.077 | nilotinib -0.177 | [2] -0.148 | dasatinib -0.113 | [3] 0.05 | [4] 0.069 | tipifarnib -0.115 | mubritinib -0.054

AKT2 (UniProt P31751)
Sequence of UniProt P31751 (P31751 whole entry, looked up): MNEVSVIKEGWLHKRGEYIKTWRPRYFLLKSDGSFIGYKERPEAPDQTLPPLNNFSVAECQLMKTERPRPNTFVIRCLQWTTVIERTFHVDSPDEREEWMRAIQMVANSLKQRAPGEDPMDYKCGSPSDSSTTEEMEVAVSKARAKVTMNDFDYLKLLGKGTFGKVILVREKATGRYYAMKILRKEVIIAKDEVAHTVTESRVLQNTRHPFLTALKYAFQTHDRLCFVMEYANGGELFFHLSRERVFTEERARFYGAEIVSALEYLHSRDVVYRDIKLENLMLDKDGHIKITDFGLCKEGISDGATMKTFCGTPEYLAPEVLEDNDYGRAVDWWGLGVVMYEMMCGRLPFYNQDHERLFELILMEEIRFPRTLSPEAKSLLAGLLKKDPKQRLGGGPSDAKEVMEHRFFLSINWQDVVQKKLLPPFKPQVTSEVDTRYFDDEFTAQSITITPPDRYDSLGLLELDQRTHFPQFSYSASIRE
inactive: bafetinib 0.021 | [1] 0.049 | nilotinib -0.037 | [2] -0.144 | dasatinib -0.145 | [3] -0.108 | [4] 0.019 | [5] -0.034 | tipifarnib -0.185 | mubritinib 0.037

BYSL (UniProt Q13895)
Sequence of UniProt Q13895 (Q13895 whole entry, looked up): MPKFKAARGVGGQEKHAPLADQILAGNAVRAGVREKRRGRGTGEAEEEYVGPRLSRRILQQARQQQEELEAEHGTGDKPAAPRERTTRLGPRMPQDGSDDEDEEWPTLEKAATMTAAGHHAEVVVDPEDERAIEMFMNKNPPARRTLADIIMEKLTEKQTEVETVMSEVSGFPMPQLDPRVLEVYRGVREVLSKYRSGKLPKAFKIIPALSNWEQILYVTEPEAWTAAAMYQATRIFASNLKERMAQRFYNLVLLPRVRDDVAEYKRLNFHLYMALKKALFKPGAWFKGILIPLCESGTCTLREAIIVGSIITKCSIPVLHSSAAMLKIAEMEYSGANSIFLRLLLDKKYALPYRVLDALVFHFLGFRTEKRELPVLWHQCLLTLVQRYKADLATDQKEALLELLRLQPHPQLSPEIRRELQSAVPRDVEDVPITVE
inactive: bafetinib 0.118 | [1] 0.034 | nilotinib -0.131 | [2] 0.163 | dasatinib -0.082 | [3] 0.064 | [4] -0.05 | [5] -0.003 | tipifarnib -0.063 | mubritinib 0.062

ARRDC1 (UniProt Q8N5I2)
Sequence of UniProt Q8N5I2 (Q8N5I2 whole entry, looked up): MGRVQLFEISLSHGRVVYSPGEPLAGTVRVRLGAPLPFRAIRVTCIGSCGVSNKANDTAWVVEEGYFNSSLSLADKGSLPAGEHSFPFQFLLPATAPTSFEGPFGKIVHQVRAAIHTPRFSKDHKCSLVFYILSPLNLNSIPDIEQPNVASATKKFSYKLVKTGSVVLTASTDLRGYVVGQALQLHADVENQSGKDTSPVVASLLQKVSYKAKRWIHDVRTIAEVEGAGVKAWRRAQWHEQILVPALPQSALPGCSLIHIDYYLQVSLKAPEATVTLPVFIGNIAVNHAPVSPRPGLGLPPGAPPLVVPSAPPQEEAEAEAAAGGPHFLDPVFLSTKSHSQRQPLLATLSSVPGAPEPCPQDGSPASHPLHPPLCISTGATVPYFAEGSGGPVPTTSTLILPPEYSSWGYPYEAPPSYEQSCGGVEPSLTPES
inactive: bafetinib 0.014 | [1] -0.035 | nilotinib -0.045 | [2] 0.065 | dasatinib -0.073 | [3] 0.079 | [4] 0 | [5] -0.087 | tipifarnib 0.011 | mubritinib -0.112

BZW2 (UniProt Q9Y6E2)
Sequence of UniProt Q9Y6E2 (Q9Y6E2 whole entry, looked up): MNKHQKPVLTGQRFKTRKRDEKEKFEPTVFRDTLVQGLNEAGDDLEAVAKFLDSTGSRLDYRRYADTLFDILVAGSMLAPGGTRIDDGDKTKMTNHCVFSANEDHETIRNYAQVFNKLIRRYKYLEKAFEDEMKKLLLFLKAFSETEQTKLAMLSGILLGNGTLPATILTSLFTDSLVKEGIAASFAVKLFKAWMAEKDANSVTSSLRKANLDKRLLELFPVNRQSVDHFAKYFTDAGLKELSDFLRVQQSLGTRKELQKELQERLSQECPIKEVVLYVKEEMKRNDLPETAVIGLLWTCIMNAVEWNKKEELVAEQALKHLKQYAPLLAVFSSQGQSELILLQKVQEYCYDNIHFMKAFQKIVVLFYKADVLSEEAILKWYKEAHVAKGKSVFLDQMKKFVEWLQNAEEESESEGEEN
inactive: bafetinib -0.021 | [1] 0.073 | nilotinib -0.057 | [2] -0.04 | dasatinib -0.132 | [3] -0.019 | [4] 0.034 | [5] -0.004 | tipifarnib -0.158 | mubritinib 0.095

AKR1C2 (UniProt P52895)
Sequence of UniProt P52895 (P52895 whole entry, looked up): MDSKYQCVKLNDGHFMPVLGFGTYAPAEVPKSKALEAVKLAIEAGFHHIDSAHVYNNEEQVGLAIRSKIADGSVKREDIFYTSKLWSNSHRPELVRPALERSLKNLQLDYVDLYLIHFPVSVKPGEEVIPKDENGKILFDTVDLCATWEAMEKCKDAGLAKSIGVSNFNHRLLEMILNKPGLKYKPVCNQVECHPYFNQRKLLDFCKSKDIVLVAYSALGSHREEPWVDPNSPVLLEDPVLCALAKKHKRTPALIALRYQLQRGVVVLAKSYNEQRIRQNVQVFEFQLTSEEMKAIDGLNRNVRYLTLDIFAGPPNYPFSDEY
inactive: bafetinib 0.103 | [1] -0.111 | nilotinib 0.029 | [2] -0.057 | dasatinib -0.012 | [3] 0.028 | [4] -0.07 | [5] 0.223 | tipifarnib 0.271 | mubritinib -0.06
